Measured values: PubChem BioAssay (NCI)
Several values for one entry are separate records, joined by “and”; a condition that tells them apart may be missing. Equal values may be shown once. This is part of a sample that, as a whole, favours compounds with a hit. Of some 79,000 tested, about 15% had one in any assay. The source holds several records for some structures; these can differ, active in one and inactive in another. Activity calls are given as the source filed them. No stated cut-off is given here; in the data, active means growth inhibition above about 70%; inactive means the rest.

Assays:
[1] = NCI Yeast Anticancer Drug Screen. Data for the rad50 strain (AID 155);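 further: 0% = growth of vehicle-only cultures of the same strain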; conditions: S. cerevisiae rad50 strain growth inhibition, stronger effect = higher value
In short: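 Cells are treated with compound, grown, and their growth is then scored against vehicle-only cultures of the same repair-deficient yeast strain.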

[2] = NCI Yeast Anticancer Drug Screen. Data for the mec2-1 strain (AID 157); conditions: S. cerevisiae mec2-1 strain, stronger effect = higher value
In short: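 Mutant yeast (mec2-1) grown with compound; growth inhibition relative to vehicle control reported.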

[3] = NCI Yeast Anticancer Drug Screen. Data for the sgs1 mgt1 strain (AID 161);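 further: 0% = growth of cultures given vehicle only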; conditions: S. cerevisiae sgs1 mgt1 strain, stronger effect = higher value
In short: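 Growth of a repair-deficient yeast mutant was monitored after compound treatment and expressed as inhibition relative to vehicle-treated cultures.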

[4] = NCI Yeast Anticancer Drug Screen. Data for the cln2 rad14 strain (AID 165);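 further: 0% = growth equal to vehicle treated cultures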; conditions: S. cerevisiae cln2 rad14 strain, stronger effect = higher value
In short: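 Readout is yeast growth inhibition versus vehicle-treated controls, using a strain with cln2 and rad14 alterations exposed to compound.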

[5] = NCI Yeast Anticancer Drug Screen. Data for the bub3 strain (AID 167); conditions: S. cerevisiae bub3 mutant strain, stronger effect = higher value
In short: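 Part of a panel of yeast mutants defective in DNA damage repair or cell cycle regulation. Each strain is grown with compound, and inhibition is calculated relative to solvent-treated cultures.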

[6] = NCI Yeast Anticancer Drug Screen. Data for the mlh1 rad18 strain (AID 175); conditions: S. cerevisiae mlh1 rad18 strain growth inhibition, stronger effect = higher value
In short: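 Genetically defined yeast (DNA repair-deficient) exposed to compounds; growth inhibition determined relative to vehicle.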

[7] = at 5.0 µM (retest, dose inferred, filed as 0.5)
[8] = at 50.0 µM (retest, dose inferred, filed as 5.0)

| SMILES | growth inhibition [1, 7] | growth inhibition [1, 8] | growth inhibition ([1]; at 50.0 µM) | growth inhibition [2, 7] | growth inhibition [2, 8] | growth inhibition ([2]; at 50.0 µM) | growth inhibition [3, 7] | growth inhibition [3, 8] | growth inhibition ([3]; at 50.0 µM) | growth inhibition [4, 7] | growth inhibition [4, 8] | growth inhibition ([4]; at 50.0 µM) | growth inhibition [5, 7] | growth inhibition [5, 8] | growth inhibition ([5]; at 50.0 µM) | growth inhibition [6, 7] | growth inhibition [6, 8] | growth inhibition ([6]; at 50.0 µM) |
| --- | --- | --- | --- | --- | --- | --- | --- | --- | --- | --- | --- | --- | --- | --- | --- | --- | --- | --- |
| O=C(C(=Cc1ccccc1)C(=O)c1ccccc1)c1ccccc1 | 42% (inactive) | 92% (active) | 86.5% (active) and 21.2% (inactive) | 54% (inactive) | 95% (active) | 90.5% (active) and 7.7% (inactive) | 50% (inactive) | 95% (active) | 89.5% (active) and 18.9% (inactive) | 50% (inactive) | 89% (active) | 83.8% (active) and -79.9% (inactive) | 84% (active) | 96% (active) | 88% (active) and 51.6% (inactive) | 69% (inactive) | 94% (active) | 87.8% (active) and 20.8% (inactive) |
| ON=C(Cc1ccccc1)Cc1ccccc1 | 7% (inactive) | -7% (inactive) | 20.4% (inactive) and 1.3% (inactive) | -4% (inactive) | -8% (inactive) | 5.7% (inactive) and -6.9% (inactive) | 1% (inactive) | 34% (inactive) | 23.2% (inactive) and 82.5% (active) | 2% (inactive) | -8% (inactive) | 46.2% (inactive) and -4.6% (inactive) | -83% (inactive) | -3% (inactive) | -2.8% (inactive) and 17.2% (inactive) | 1% (inactive) | 9% (inactive) | 61.8% (inactive) and 27.9% (inactive) |
| Cc1cc2c(c(Br)c1O)Oc1c(cc(C)c(O)c1Br)C21OC(=O)c2ccccc21 | 52% (inactive) | 98% (active) | 90.7% (active) | 42% (inactive) | 99% (active) | 93% (active) | 55% (inactive) | 99% (active) | 92.6% (active) | 36% (inactive) | 98% (active) | 92.5% (active) | 52% (inactive) | 99% (active) | 91% (active) | 77% (active) | 98% (active) | 90% (active) |
| CC(C)(C)OC(=O)NOc1ccc([N+](=O)[O-])cc1[N+](=O)[O-] | 22% (inactive) | 99% (active) | 98.7% (active) and 99.5% (active) | 4% (inactive) | 100% (active) | 99.5% (active) and 99.7% (active) | 38% (inactive) | 100% (active) | 99.5% (active) | 8% (inactive) | 99% (active) | 97.2% (active) and 99.5% (active) | 9% (inactive) | 99% (active) | 99.2% (active) and 99.5% (active) | 68% (inactive) | 97% (active) | 99.2% (active) and 99.7% (active) |
